A selection: hits, their analogues and other compounds. The true share with any hit is near 14%.
Pf growth 96h = P. falciparum growth inhibition at 96 hours; Potency, µM (series often up to 28.7 µM), without a hit: at the highest dose activity change, negative = inhibition, usual class: inhibitors; 320,000 compounds, 6.9% hits; P. falciparum luciferase reporter growth, 96 h; AID 504834; further: potency means the concentration at half of the fitted maximal effect
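Luminescence readout: decreased luciferase signal marks inhibited growth of reporter-expressing P. falciparum in infected red cells (2% hematocrit, 0.05% parasitemia final), exposed to compound two generations (96 h, 37 C, 5% CO2).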
FBPA Giardia inh = Giardia lamblia aldolase inhibition | purified Giardia FBPA | 290,000 compounds, 0.71% hits | Potency, µM (top dose mostly 59.6 µM), inactives show top-dose activity, negative = inhibition, usual class: inhibitors | AID 2451; further: potency means the concentration at half of the fitted maximal effect; nearly all actives have a fitted effect of over 55% in size
Target sequence (A8B2U2 whole entry, looked up): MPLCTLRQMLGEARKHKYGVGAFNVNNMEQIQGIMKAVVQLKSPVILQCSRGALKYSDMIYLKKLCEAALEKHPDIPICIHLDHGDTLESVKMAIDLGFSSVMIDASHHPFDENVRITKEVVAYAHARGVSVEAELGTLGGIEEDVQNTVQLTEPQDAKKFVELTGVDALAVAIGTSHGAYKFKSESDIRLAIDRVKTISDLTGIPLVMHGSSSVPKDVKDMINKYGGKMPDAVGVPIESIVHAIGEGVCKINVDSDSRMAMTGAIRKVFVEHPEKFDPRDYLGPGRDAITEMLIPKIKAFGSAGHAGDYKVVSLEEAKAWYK
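Giardia FBPA (40 nM reagent) was preincubated 10 min at RT with compound (up to 57.5 uM final), then substrate plus GAPDH/TPI/NAD/arsenate coupling system with diaphorase/resazurin was added; resorufin fluorescence (525/598 nm) was read after 20 min.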
Pf growth 48h = P. falciparum growth inhibition at 48 hours (one generation); P. falciparum luciferase growth in erythrocytes, 48 h; Potency, µM (highest dose often 28.7 µM), inactives show at the top dose activity change, negative = inhibition, hits mostly inhibitors; 310,000 compounds, 5.9% hits; further: potency means the concentration at half of the fitted maximal effect
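In quantitative HTS format, infected erythrocytes bearing luciferase-reporter parasites were treated for a single generation at 37 C. Luminescence after adding detection reagent served as the growth measure.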
Sm TGR block = inhibitors of Schistosoma mansoni thioredoxin glutathione reductase; Potency, µM (top dose mostly 114 µM), without a hit: top-dose activity change, negative = inhibition, most hits filed as inhibitors; purified TGR, DTNB reduction, TNB absorbance 405 nm; Q962Y6; 360,000 compounds, 3% hits; further: potency means the concentration at half of the fitted maximal effect; nearly all actives have a fitted effect of over 60% in size
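First, TGR (20 nM dispensed) and NADPH were mixed with compound. Second, a 15 min room-temperature incubation followed. Third, further NADPH and then DTNB were added to start the reaction. Finally, TNB absorbance was monitored kinetically.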
HCMV antiviral = human cytomegalovirus inhibition; activity change, negative = inhibition, % at 57.5 µM; 410,000 compounds, 4.5% hits; AID 1259415; HFF cells, HCMV-luciferase reporter, 72 h; active compounds read low; in the data active means activity change below about -60%; inconclusive means no clear call, values can overlap the other calls; inactive means above about -39%
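Two compound doses tested in HFFs infected with HCMV-luciferase, MOI 1 PFU/cell, 72 h at 37C. Lysate luminescence read with OneGlo; data normalized against buffer-only and 10uM Salinomycin inhibitor controls.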
Numbers without * were called inactive; [ ] = another dose, or the depositor's remark. Unless noted, the call rests on the fitted dose curve; in most records, active means well fitted curve in the direction sought with a large enough effect; inconclusive means small, poorly fitted or top-dose-only effect, or another doubt; inactive means no such curve, though single readings can be large; an effect the other way counts as inactive or inconclusive. On the % scale 0 is the no-effect control and ±100 the full control effect.

What do the screens show for `COc1ccc(/C=N\NC(=O)c2ccc(F)cc2)cc1COc1ccccc1C(N)=O`?
Pf growth 96h: inconclusive; Pf growth 48h: -3%; Sm TGR block: 28µM*; HCMV antiviral: 18

How did CC(C)(C)c1ccc(C(=O)NNc2cc(N3CCCCC3)nc(N3CCCCC3)n2)cc1 do in these assays?
Pf growth 96h: inconclusive; FBPA Giardia inh: -1%; Pf growth 48h: 2.6µM*; Sm TGR block: 1%; HCMV antiviral: -25

What do the screens show for `COC(=O)C1CC1C(NC(=O)[C@H]1CCCCN1)c1ccccc1` (stereo partly drawn)?
FBPA Giardia inh: 0%

What do the screens show for `N#CC12CCCCC1CC1CCCCC1(C#N)N2Cc1ccccn1` (stereo not drawn)?
Pf growth 96h: 9.3µM*; FBPA Giardia inh: 1%; Pf growth 48h: inconclusive; Sm TGR block: -14%; HCMV antiviral: -4

Results for NC(=Nc1ccccc1)NN=Cc1c[nH]c2ccccc12 ?
HCMV antiviral: -85*

How did COc1cc(NC(=O)c2ccnnc2)cc(C(=O)Nc2cccc(C(F)(F)F)c2)c1 do in these assays?
Pf growth 96h: 4.1µM*; FBPA Giardia inh: -7%; Pf growth 48h: 9.3µM*; Sm TGR block: -3%; HCMV antiviral: 11

How did O=C(O)/C=C\C(=O)Nc1ccccc1C#Cc1ccc(Br)cc1 do in these assays?
Pf growth 96h: 62%; FBPA Giardia inh: -9%; Pf growth 48h: 24%; Sm TGR block: 45µM*; HCMV antiviral: 16

What do the screens show for `COc1ccccc1CNC(=O)c1ccc2nc(-c3ccccc3)c(-c3ccccc3)nc2c1`?
Sm TGR block: 9%; HCMV antiviral: 7

Results for COC(=O)c1c(-c2ccc(Cl)cc2)noc1N1CCN(c2cccc(OC)c2)CC1 ?
Sm TGR block: -4%; HCMV antiviral: -72*

What do the screens show for `COc1ccc(CC(=O)n2[nH]c(=O)c3ccccc3c2=O)cc1OC`?
Pf growth 96h: -4%; FBPA Giardia inh: 2%; Pf growth 48h: -2%; Sm TGR block: 5%; HCMV antiviral: 20

How did CCSc1nc2c([nH]c3ccccc32)c(=O)n1CC do in these assays?
Sm TGR block: 5%; HCMV antiviral: 26

What do the screens show for `COc1ccc(-n2c(-c3ccc(Br)cc3)c[n+]3c2SC(C)C3)cc1` (stereo not drawn)?
Pf growth 96h: inconclusive; FBPA Giardia inh: 4%; Pf growth 48h: 0.33µM*; Sm TGR block: -3%; HCMV antiviral: -96*

What do the screens show for `CC1(OC(=O)c2ccco2)C(=O)C2=COC(C3CC3)=CC2=C(Br)C1=O` (stereo not drawn)?
FBPA Giardia inh: -12%

Results for c1ccc(-c2nc(N3CCCCCC3)c3ccccc3n2)nc1 ?
FBPA Giardia inh: 4%; Pf growth 48h: 0.83µM*; Sm TGR block: -8%; HCMV antiviral: -99*

How did COc1ccc(CN2CCc3ccc(NC(=O)CCc4ccccc4OC)cc3C2)c(O)c1 do in these assays?
Pf growth 96h: -17%; FBPA Giardia inh: -13%; Pf growth 48h: 2.1µM*; Sm TGR block: -27%; HCMV antiviral: -72*

What do the screens show for `Cc1ccc([N+](=O)[O-])cc1N=C(c1cccc([N+](=O)[O-])c1)N1CCOCC1`?
Pf growth 96h: inconclusive; FBPA Giardia inh: 2%; Pf growth 48h: inconclusive; Sm TGR block: -18%; HCMV antiviral: 27

What do the screens show for `c1csc(C(c2nnnn2C2CCCCC2)N2CCCC3(CCCCC3)C2)c1` (stereo not drawn)?
Pf growth 96h: inconclusive; FBPA Giardia inh: 8%; Pf growth 48h: 2.6µM*; Sm TGR block: 0%; HCMV antiviral: inconclusive

What do the screens show for `Cc1ccc(NC(=O)CSc2nnc(-c3cccnc3)s2)cc1`?
Pf growth 96h: 0%; FBPA Giardia inh: -2%; Pf growth 48h: 1%; Sm TGR block: -4%; HCMV antiviral: 11

Results for CC(=O)N1CCN(c2ccc(NC(=O)c3ccc4c(c3)OCCO4)cc2Cl)CC1 ?
Pf growth 96h: 18%; FBPA Giardia inh: inconclusive; Pf growth 48h: 20%; Sm TGR block: 36%; HCMV antiviral: -11

Results for CN1CCN(Cc2nc3ccccc3n2C)CC1CCO (stereo not drawn) ?
Pf growth 96h: 0%; FBPA Giardia inh: -14%; Pf growth 48h: inconclusive; Sm TGR block: inconclusive; HCMV antiviral: 50

What do the screens show for `COCCCN(CCC#N)C(=O)c1c(-c2c(Cl)cccc2Cl)noc1C`?
Pf growth 96h: 23%; FBPA Giardia inh: 6%; Pf growth 48h: 50%; Sm TGR block: 1%; HCMV antiviral: inconclusive

What do the screens show for `Cc1ccc([C@H]2C[C@@H](n3cc(COC(=O)c4ccccc4)nn3)[C@H](O)CN2C(=O)C2CCCCC2)cc1`?
HCMV antiviral: 11

What do the screens show for `O=C(CCN1C(=O)c2ccccc2C1=O)Nc1ccc(-c2nc3ccccc3s2)cc1`?
Pf growth 96h: 1.3µM*; FBPA Giardia inh: 2%; Pf growth 48h: 40%; Sm TGR block: 5%; HCMV antiviral: 129

Results for O=C(c1ccc(OC2CCN(C/C=C/c3ccc(F)cc3)CC2)cc1)N1CCCC1 ?
Pf growth 96h: 4.1µM*; FBPA Giardia inh: 0%; Pf growth 48h: 8.3µM*; Sm TGR block: -16%; HCMV antiviral: -37

Results for COc1cc(NC(=S)Nc2ccccn2)cc(OC)c1 ?
Pf growth 96h: -21%; FBPA Giardia inh: -15%; Pf growth 48h: inconclusive; Sm TGR block: -26%; HCMV antiviral: 69

Results for CN(C)c1ncnc2c1ccn2C1OC(CO)C(O)C1O (stereo not drawn) ?
HCMV antiviral: -98*

Results for Cc1ccccc1CN1CCC(Oc2ccc(C(=O)N3CCCC3)cc2)CC1 ?
Pf growth 96h: 74%; FBPA Giardia inh: 6%; Pf growth 48h: inconclusive; Sm TGR block: -1%; HCMV antiviral: -21

How did Cc1ccc(CNC(=O)CCCCCn2c(=O)c3sccc3n(CC(=O)Nc3ccc(C)c(F)c3)c2=O)cc1 do in these assays?
Sm TGR block: -2%; HCMV antiviral: 8

How did COc1ccc(CCNC(=O)c2nnn(-c3ccc4c(c3)OCCO4)c2N)cc1OC do in these assays?
Pf growth 96h: 0%; FBPA Giardia inh: -27%; Pf growth 48h: 151%; Sm TGR block: 2%; HCMV antiviral: -75*

Results for COc1ccc(C(=O)Oc2cc3c4c(c2)C(C)=CC(C)(C)N4C(=O)C3=O)cc1OC ?
Pf growth 96h: inconclusive; FBPA Giardia inh: -9%; Pf growth 48h: 4%; Sm TGR block: -4%; HCMV antiviral: -14
